Molecules are shown by their SMILES. The whole screen tested about 59,000 compounds, of which about 6,500 (11%) were called active. Inconclusive results (about 15%) are left out. Rule as the data show it: active = max dye-equivalent concentration above about 10 nM; inconclusive = mostly about 1.1 nM to 9.6 nM; inactive = weaker than that. Shown is part of a subset that was picked to be rich in actives.

The nature of this test: qHTS Assay for Spectroscopic Profiling in A350 Spectral Region. The conditions noted are these: Compound autofluorescence, 340/450 nm, Alexa 350 dye-equivalents; hits give high values. From the text: NIH Molecular Libraries Screening Centers Network [MLSCN]
NIH Chemical Genomics Center [NCGC]
Occasionally, the artifactual effect may originate from the compounds own spectral or other biophysical properties which generally tend to track its assay concentration. Pre-screening/profiling the library with respect to the compounds spectral properties should help one exclude false positives early on. While the most informative fluorescent profiling data set is obtained by performing a full excitation and emission scan of each well by using a monochromator-based plate reader, such an approach is practical only on a very limited scale as scanning each well requires long time. An alternative approach, applied here, is to perform plate reader scans using selected excitation and emission wavelength pairs to generate a multidimensional relational database that correlates compound concentration and the respective relative fluorescence intensity at a given wavelength set. A standard curve of Alexa 350 (A 350) present on each plate as six-point concentration series, was used to compute a normalized fluorescence response, termed dye-equivalent concentration, for each compound at each concentration.
NCGC Assay Protocol Summary:
100 mM Tris buffer, pH 8.0
The wells in columns 1 through 4 of a Kalypsys polypropylene 1536-well compound plate were filled with standard solutions of fluorophore corresponding to the spectral region of interest. Solutions of A 350 were placed in the following wells: I1, J1: 3 mM, I2, J2: 300 uM, I3, J3: 30 uM, I4, J4: zero (DMSO), K1, L1: 3 uM, K2, L2: […], K3, L3: 300 nM, K4, L4: zero (DMSO).
Six uL of buffer were dispensed to 1536-well Greiner black plates. Compounds and dye standards (23 nL) were transferred via Kalypsys PinTool. The plates were incubated for 15 min at room temperature, and then read on ViewLux (Perkin-Elmer) High-throughput CCD imager using 340 nm and 450 nm excitation and emission filter set.
Keywords: NIH Roadmap, MLSCN, MLI, MLSMR, qHTS, NCGC, A350, A-350, Fluorescent Profiling.
In the case of `CC1CCCN(c2ccc(C(=O)NCCc3ccccc3)cn2)C1` (stereo unspecified), the max dye-equivalent concentration result is “inactive”.

Take `CCNS(=O)(=O)c1ccc(NC(=O)Nc2cccc(OC)c2)cc1`: the max dye-equivalent concentration result was “inactive”.

Turning to `CC(C)C(=O)N1CCN(c2nc(-c3ccccc3)c3c(c2C#N)CC(C)(C)OC3)CC1`, the max dye-equivalent concentration was 200 nM (active).

Consider `Cc1ccc(CNC(=O)C2CCCN(S(C)(=O)=O)C2)cc1` (stereo unspecified), for which the max dye-equivalent concentration entry was “inactive”.

Regarding `c1csc(CN2CCN(Cc3cccs3)C2c2cccs2)c1`, the max dye-equivalent concentration entry is “inactive”.

For the molecule `Cc1cc(C)c2c(c1)c(C)cc1nnc(SCC(=O)NCc3ccco3)n12`, the max dye-equivalent concentration result was “inactive”.

Regarding `CC(C)CSC[C@@H]1O[C@H](n2cnc3c(N)nccc32)[C@H](O)[C@@H]1O`, the max dye-equivalent concentration result is “inactive”.

`CC(=O)C1=C(O)C(=O)N(c2ccc(S(N)(=O)=O)cc2)C1c1ccccc1F` (stereo unspecified): the max dye-equivalent concentration is 23 nM (active).

On to `COCCCNC(=O)C1CC(=O)N(c2ccc(C)cc2)C1` (stereo unspecified), for which the max dye-equivalent concentration entry is “inactive”.

As for `COc1ccc(CSc2nc(N3CCOCC3)c3c(c2C#N)CC(C)(C)OC3)cc1`, the max dye-equivalent concentration was 34 nM (active).

`COc1ccc(S(=O)(=O)N2CCCC2)c(C)c1C`: the max dye-equivalent concentration result is “inactive”.

For the molecule `COc1ccccc1N1CCN(C(=O)Cn2nnc(-c3cccs3)n2)CC1`, the max dye-equivalent concentration entry is “inactive”.

As to `C=CCn1c(COc2ccccc2F)nnc1SCC(=O)N1CC(=O)Nc2ccccc21`, the max dye-equivalent concentration result is “inactive”.

For `COc1cccc(NS(=O)(=O)c2ccc3[nH]cc(C(=O)NCCCOC(C)C)c(=O)c3c2)c1`, the max dye-equivalent concentration result is “inactive”.

Consider `CC(=O)NC(Cc1ccc(F)cc1)C(=O)O` (stereo unspecified), for which the max dye-equivalent concentration result is “inactive”.

Turning to `CCOC(=O)c1cccc(NC(=O)CCc2c(C)nc3ncnn3c2C)c1`, the max dye-equivalent concentration result is “inactive”.

For `COc1ccc(C[C@H](N)C(=O)N[C@@H]2[C@H](O)[C@H](n3cnc4c(N(C)C)ncnc43)O[C@@H]2CO)cc1`, the max dye-equivalent concentration entry was “inactive”.

For the molecule `Cc1nc2cnc(Nc3ccccc3)nc2n(C[C@H]2CCCO2)c1=O`, the max dye-equivalent concentration entry was “inactive”.

As to `CCOC(=O)c1cc2n(c1C)-c1ccccc1C2=O`, the max dye-equivalent concentration result is “inactive”.

`COc1ccc(-n2c(C)nc3c(cnn3-c3ccccc3)c2=O)cc1`: the max dye-equivalent concentration entry is “inactive”.

For `COc1ccc2nc(NC3=NCN(CC4CCCO4)CN3)nc(C)c2c1` (stereo unspecified), the max dye-equivalent concentration is 82 nM (active).

Consider `O=C(Nc1cccc(OCC(=O)N2CCOCC2)c1)C1CCCCC1`, for which the max dye-equivalent concentration result is “inactive”.

Take `COc1ccccc1CNc1ncncc1-c1cccnc1`: the max dye-equivalent concentration entry is “inactive”.

Turning to `COc1c(F)c(F)c(-c2csc(N)n2)c(F)c1F`, the max dye-equivalent concentration is 15 nM (active).

For `COc1ccc(OCCCC(=O)Nc2nnc(C3CCCO3)s2)cc1` (stereo unspecified), the max dye-equivalent concentration result is “inactive”.

As for `COC(=O)N1CCC2(CCCN(c3ccncc3)C2)CC1`, the max dye-equivalent concentration entry is “inactive”.

As for `COc1ccc(CC(=O)Nc2ccc3c(c2)CCC3)cc1S(=O)(=O)N1CCOCC1`, the max dye-equivalent concentration result was “inactive”.

For `CNC(=O)n1ccc(C(=O)N2CCCCC2)n1`, the max dye-equivalent concentration result is “inactive”.

For `CCOc1cc(C2C(C(=O)OC)=CN(C3CCCC3)C=C2C(=O)OC)cc(Br)c1O`, the max dye-equivalent concentration is 230 nM (active).

In the case of `Cc1cccc(NC(=O)CSc2nnc(CCCCCNC(=O)OC(C)(C)C)o2)c1C`, the max dye-equivalent concentration entry is “inactive”.

Regarding `Cn1c(=O)c2c(ncn2CC(=O)N2CCN(c3ccccc3)CC2)n(C)c1=O`, the max dye-equivalent concentration entry was “inactive”.

Take `COc1ccc(-c2n[nH]c(C)c2-c2ccc(OC)c(OC)c2)c(O)c1`: the max dye-equivalent concentration entry was “inactive”.

For the molecule `CCC(=O)NC(=Nc1nc2ccccc2s1)NC(=O)CC`, the max dye-equivalent concentration was 190 nM (active).

For the molecule `O=C1c2cccnc2C(Nc2ccc(S(=O)(=O)N3CCCCCC3)cc2)N1Cc1ccccc1` (stereo unspecified), the max dye-equivalent concentration entry is “inactive”.

For the molecule `CSc1ccc(-c2c(C#N)c(N)nc3c2c(C)nn3-c2ccccc2)cc1`, the max dye-equivalent concentration is 360 nM (active).

As to `COCCn1nnnc1C(c1ccccc1Cl)N1CCN(c2ccccc2OC)CC1` (stereo unspecified), the max dye-equivalent concentration result was “inactive”.

For the molecule `CC1(C)C/C(=C(/C#N)C(N)=O)CCO1`, the max dye-equivalent concentration result was “inactive”.

Take `O=c1c(-c2ccc(F)cc2)nc2cnc(N3CCOCC3)nc2n1-c1ccccc1`: the max dye-equivalent concentration was 29 nM (active).

Regarding `Cc1ccc(OCc2nc(C#N)c(N3CCCC3)o2)cc1`, the max dye-equivalent concentration result is “inactive”.

With `COc1ccc(-n2c(C)cc(C(=O)CSc3nnc(-c4cccs4)o3)c2C)cc1`, the max dye-equivalent concentration result was “inactive”.

For the molecule `CCOC(=O)N1CCN(CC(=O)Nc2cc(C)nn2-c2nc3ccccc3s2)CC1`, the max dye-equivalent concentration entry is “inactive”.

As to `COc1cccc(NC(=O)c2ccccc2SC)c1`, the max dye-equivalent concentration entry was “inactive”.

As for `CCc1nc2ccccc2n(CCOCCOCCn2c(=O)c(CC)nc3ccccc32)c1=O`, the max dye-equivalent concentration is 45 nM (active).

Regarding `O=C(NC1CCCCC1)C1c2ccccc2C(=O)N1Cc1ccco1` (stereo unspecified), the max dye-equivalent concentration entry is “inactive”.

As for `CCOc1ccc2nc(NC(=O)CSc3nc4c(c(=O)n(C)c(=O)n4C)n3CC)sc2c1`, the max dye-equivalent concentration result is “inactive”.

In the case of `COCCn1c(=O)c(-c2cccs2)nc2cncnc21`, the max dye-equivalent concentration is 89 nM (active).

With `Nc1ncc(-c2cc3ccccc3oc2=O)s1`, the max dye-equivalent concentration entry was “inactive”.

`CC(=O)N(CN1C(=O)C2CC=CCC2C1=O)c1cccc(Cl)c1` (stereo unspecified): the max dye-equivalent concentration entry is “inactive”.

With `COCCNc1nc(-n2nc(C)cc2C)nc2sc3c(c12)CCCC3`, the max dye-equivalent concentration is 1300 nM (active).

Take `CCOC(=O)N1CCC(NC(=O)C(C)n2c3ccccc3c3cnn(C)c(=O)c32)CC1` (stereo unspecified): the max dye-equivalent concentration entry was “inactive”.

With `COc1cccc(C2/C(=C(/O)c3ccncc3)C(=O)C(=O)N2CCCN(C)C)c1` (stereo unspecified), the max dye-equivalent concentration result is “inactive”.

In the case of `CCN1C(=O)/C(=C\N2CCN(c3ccccc3)CC2)SC1=S`, the max dye-equivalent concentration result is “inactive”.

As for `COC(=O)c1ccc(N(CC(=O)NC2CCCC2)C(=O)CNC(=O)c2ccco2)cc1`, the max dye-equivalent concentration entry is “inactive”.

`COC(=O)c1ccc(C2C3=C(Nc4nnnn42)c2ccccc2OC3)cc1` (stereo unspecified): the max dye-equivalent concentration was 74 nM (active).

`c1nc(COc2nsnc2N2CCOCC2)cs1`: the max dye-equivalent concentration entry is “inactive”.

Consider `COc1ccc(Cc2nnc(NC(=O)Cc3cccs3)s2)cc1`, for which the max dye-equivalent concentration entry was “inactive”.

The record behind these values is PubChem BioAssay AID590 (National Center for Advancing Translational Sciences (NCATS), 2007).
